Experiment [1] concerns the target Tumor susceptibility gene 101 protein (Homo sapiens) (UniProt Q99816). Kind of experiment: qHTS Assay for Iinhibitors of HIV-1 Budding by Blocking the Interaction of PTAP/TSG101: Hit Validation (AID 651600). Also: nearly all actives have a fitted effect of over 70% in size. Also: potency is read from the fitted curve at half-maximal effect. To be noted: PTAP peptide/TSG101 UEV interaction, biochemical assay; series mostly up to 57.5 µM. The essentials:
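Fluorescence polarization binding assay: Tsg101 binding domain (10 uM) mixed with compounds and FITC-labeled PTAP peptide (50 nM) in HEPES pH 7.5, 0.15 M NaCl, 0.01% Tween 20, EDTA, TCEP; 20 min at r.t.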
Background: In qHTS, concentration-response curves come from the screen itself.

Experiment [2] is described as follows: qHTS for Inhibitors of Ubiquitin-specific Protease USP2a Using CHOP2 as the Reporter: K633 Counterscreen (AID 652168). To be noted: No-enzyme DiUb K48 IQF substrate fluorescence interference, kinetic; series mostly up to 57.5 µM. The essentials:
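Detection-system control: fluorescence of K48-linked DiUb-4IQF substrate (100 nM as added) tracked over time, Ex 525/Em 598, with pinned compounds and no enzyme, in pH 8 Tris buffer containing beta-mercaptoethanol and 0.05% Chaps.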

Experiment [3] is described as follows: qHTS for Inhibitors of Ubiquitin-specific Protease USP2a Using CHOP2 as the Reporter: Cytotox Assay (AID 652170). Also: nearly all actives have a fitted effect of over 70% in size. Also: potency is read from the fitted curve at half-maximal effect. The conditions noted are these: HCT116 viability, CellTiter-Glo luminescence, 72 h; series mostly up to 46.1 µM. The essentials: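 Cytotoxicity read as ATP luminescence (CellTiter-Glo) after 72 hr compound treatment at 37 deg C. Cells: HCT116, 600/well in DMEM plus 10% FBS. Normalization between DMSO-treated cells and cell-free wells.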

Experiment [4] deals with Ubiquitin carboxyl-terminal hydrolase 2 (Homo sapiens) (UniProt O75604). The experiment is described as follows: qHTS for Inhibitors of Ubiquitin-specific Protease USP2a Using CHOP2 as the Reporter: K484 Substrate (AID 652173).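 Also: cleavage of internally quenched K48 di-ubiquitin substrate measured as rising fluorescence over time; nearly all actives have a fitted effect of over 70% in size.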 Also: potency is read from the fitted curve at half-maximal effect. The conditions noted are these: USP2 cleavage of DiUb K48 IQF substrate, fluorescence; series mostly up to 57.5 µM. The gist of the method: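 Kinetic fluorescence (Ex 525/Em 598) tracked cleavage of an internally quenched K48 di-ubiquitin substrate, added as a 100 nM solution. The enzyme was added as a 5 nM USP2 solution before compound pinning, with no-enzyme controls. Buffer: Tris pH 8, beta-mercaptoethanol, CHAPS.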
Chain of Ubiquitin carboxyl-terminal hydrolase 2 (Homo sapiens) (O75604 whole entry, looked up): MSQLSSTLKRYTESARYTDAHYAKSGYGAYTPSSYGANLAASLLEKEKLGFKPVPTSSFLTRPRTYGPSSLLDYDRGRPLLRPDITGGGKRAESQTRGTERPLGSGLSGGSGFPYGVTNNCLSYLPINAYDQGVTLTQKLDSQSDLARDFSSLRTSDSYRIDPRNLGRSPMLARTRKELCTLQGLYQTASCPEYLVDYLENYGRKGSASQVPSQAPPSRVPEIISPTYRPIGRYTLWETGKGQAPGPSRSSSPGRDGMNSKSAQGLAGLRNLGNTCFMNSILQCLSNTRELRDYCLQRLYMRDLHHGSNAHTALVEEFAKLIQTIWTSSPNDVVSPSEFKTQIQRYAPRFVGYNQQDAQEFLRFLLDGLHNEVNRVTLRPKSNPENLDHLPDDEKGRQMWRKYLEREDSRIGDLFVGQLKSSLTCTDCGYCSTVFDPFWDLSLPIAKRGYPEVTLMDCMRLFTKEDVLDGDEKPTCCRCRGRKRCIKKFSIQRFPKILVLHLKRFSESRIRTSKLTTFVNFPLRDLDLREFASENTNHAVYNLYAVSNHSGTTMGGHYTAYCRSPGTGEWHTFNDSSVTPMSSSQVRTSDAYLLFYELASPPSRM

The nature of experiment [5]: qHTS assay for small molecule agonists of the antioxidant response element (ARE) signaling pathway (AID 651741; active = well fitted activation curve with a large enough effect in the signal ratio; the % refers to the signal ratio). To be noted: HepG2 ARE-bla reporter, beta-lactamase FRET ratio, 16 h; series mostly up to 96 µM. The gist of the method:
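Reporter: beta-lactamase under ARE, stably in HepG2. Exposure: 16 h, 37 C, compounds delivered in DMSO by pin tool after 5 h cell preincubation. Readout: FRET substrate fluorescence after 2 h at RT.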

Experiment [6] can be described thus: qHTS assay for small molecule activators of the p53 signaling pathway (AID 651743; active = well fitted activation curve with a large enough effect in the signal ratio, not every such curve was filed as active; the % refers to the signal ratio). The conditions noted are these: HCT-116 p53RE-bla, beta-lactamase FRET ratio, 16 h; activation: stronger effect = higher value. The essentials: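 Agonist-mode quantitative HTS in HCT-116 cells carrying a p53-response-element beta-lactamase reporter; 16 h compound treatment at 37 C, then FRET substrate loading for 2 h at room temperature and fluorescence read.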

Experiment [7] is described as follows: qHTS assay for environmental chemicals that activate the Aryl hydrocarbon Receptor (AhR) signaling pathway (AID 651777). Also: nearly all actives have a fitted effect of over 15% in size. The conditions noted are these: 1A2-DRE human hepatoma cells, luciferase, 24 h; activation: stronger effect = higher value. The gist of the method: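 Following a 24 hr incubation with test chemicals at 37 C and 5% CO2, 1A2-DRE human hepatoma cells received One-Glo reagent; after 30 min at room temperature, luciferase output reflected CYP1A2 induction via AhR.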

A short description of experiment [8]: qHTS assay for small molecule agonists of the antioxidant response element (ARE) signaling pathway measured by Nrf2-dependant transcriptional activity - cell viability counter screen (AID 720653; active = well fitted curve in the direction sought with a large enough effect in the repeat runs; an effect the other way counts as inactive or inconclusive). To be noted: ARE-bla HepG2 viability, CellTiter-Glo ATP luminescence, 16 h; max response: stronger effect = lower value. The essentials: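 ARE-bla HepG2 cells (2,000/well) rested 5 hrs at 37C/5% CO2, then exposed to compounds in DMSO for 16 hrs. Viability was read in the same wells as intracellular ATP by luminescence, 30 min at room temperature after reagent addition.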

The nature of experiment [9]: qHTS assay for cell viability of HEK293 cells (AID 743288). Also: nearly all actives have a fitted effect of over 50% in size. To be noted: ATP luminescence (CellTiter-Glo), 18 h; max response: stronger effect = lower value. The essentials: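 Steps: plate 2,000 parental HEK293 cells per well; incubate ≥5 h, 37 C; add compounds in DMSO; incubate 18 h, 37 C; add CellTiter-Glo; wait 30 min at room temperature; read luminescence.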
Experiment [10] in a line: Cell Proliferation Assay against the TMD8 Cell Line (AID 651645).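 Also: cells exposed to compound for 48 h before reading.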 To be noted: TMD8 DLBCL cell line proliferation/viability; at 46.1 µM (top of the series). The gist of the method: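 TMD8 cells, 500/well in RPMI with 5% FBS, dosed immediately and grown 48 h at 37 C, 5% CO2. CellTiter-Glo luminescence normalised to DMSO 100% and 9.2 uM bortezomib (final) 0%.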
Experiment [11] is described as follows: Cell Proliferation Assay against the HBL1 Cell Line (AID 651646).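 Also: cells exposed to compound for 48 h before reading.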 To be noted: HBL1 DLBCL cells; at 46.1 µM (top of the series). The essentials: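 After a 48 h incubation of 500 HBL1 cells/well in phenol red-free RPMI plus 5% FBS, relative luciferase units from CellTiter-Glo gave percent activity against DMSO and 9.2 uM bortezomib (final) controls.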

The values below come from PubChem BioAssay (NCATS).

SMILES strings stand for the structures. “And” between values parts separate entries of the source, which are not always exact repeats. Equal values may be shown once. Inconclusive results are not listed. Entries that show only a call come without a potency. The source made the active and inactive calls. Unless noted, calls follow the shape of the dose curve; as a rule, active = well fitted curve in the direction sought with a large enough effect; inconclusive = small, poorly fitted or top-dose-only effect, or another doubt; inactive = no such curve, though single readings can be large; an effect the other way counts as inactive or inconclusive.

Chain of Tumor susceptibility gene 101 protein (Homo sapiens) (Q99816 whole entry, looked up, the tested form may be a part): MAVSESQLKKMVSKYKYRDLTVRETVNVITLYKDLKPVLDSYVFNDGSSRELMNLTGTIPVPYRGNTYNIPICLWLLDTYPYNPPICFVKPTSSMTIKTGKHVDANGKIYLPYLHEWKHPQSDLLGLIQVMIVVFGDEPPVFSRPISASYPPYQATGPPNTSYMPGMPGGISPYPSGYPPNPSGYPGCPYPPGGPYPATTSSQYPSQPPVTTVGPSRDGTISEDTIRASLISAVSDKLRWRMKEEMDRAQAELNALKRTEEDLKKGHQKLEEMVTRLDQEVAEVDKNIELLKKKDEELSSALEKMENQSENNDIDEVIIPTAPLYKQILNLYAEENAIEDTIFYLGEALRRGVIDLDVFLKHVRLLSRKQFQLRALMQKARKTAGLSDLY

Take `O=c1[nH]c(=O)n(-c2cc(Br)c(O)c(Br)c2)cc1Br`: the Potency result in [1] is “inactive”.

Consider `Cc1ccc(S(=O)(=O)Nc2cnccc2C(=O)Nc2nc(-c3ccc(F)cc3)cs2)cc1`, for which the result in experiment [2] was inactive. The Potency in experiment [3] is 20.9 µM (active).

As for `CCN(CC)CCCNc1ccc2ncn3c4ccc(O)cc4c(=O)c1c23`, the Potency in experiment [1] was 4.61 µM (active).

With `O=C(Nc1nc(-c2ccccc2)cs1)c1ccncc1NS(=O)(=O)c1ccccc1F`, the call in experiment [2] was inactive. Moreover, the Potency entry in experiment [3] is “inactive”. Further, in experiment [4], the Potency is 2.43 µM (active).

With `CC(C)(C)NC(=O)N1CCC(C(=O)Nc2ccc([S+](=O)([O-])Nc3nccs3)cc2)CC1`, the call in experiment [2] was inactive. Besides, the Potency entry in experiment [3] and in [4] was “inactive” throughout.

Turning to `CCCCCCCC1CCC(=O)O1` (configuration not stated), in [5], the Potency entry is “inactive”. The activation was -2.71% (inactive) in [6] and 4.53% (inactive) in experiment [7]. Moreover, the max response in experiment [8] and in experiment [9] was -3.73% (inactive) throughout.

Consider `Cc1ccc(S(=O)(=O)Nc2cnccc2C(=O)Nc2nc3ccccc3s2)cc1`, for which, in [2], the outcome was inactive. Also, in experiment [3], the Potency entry was “inactive”. Also, the Potency in [4] was 3.43 µM (active).

With `Cc1ccc(-c2cc(C(=O)NC3CCCCC3)c3ccccc3n2)cc1C`, the molecule was classed as inactive in experiment [2]. In addition, in [3], the Potency entry is “inactive”.

With `CC(=O)Nc1ccc(NC(=O)c2cc(-c3ccc(C)c(C)c3)nc3ccccc23)cc1`, in experiment [2], the call was inactive.

Regarding `CN(Cc1nccs1)S(=O)(=O)c1ccc(Nc2nc(-c3ccccc3)cs2)cc1`, the result in experiment [2] was inactive. Besides, the Potency result in experiment [3] is “inactive”.

As for `CC(=O)Nc1ncc(S(=O)(=O)Nc2cnccc2C(=O)Nc2nc(-c3ccccc3)cs2)s1`, the molecule was classed as inactive in experiment [2]. Moreover, in [3], the Potency result is “inactive”. The Potency in experiment [4] was 10.9 µM (active).

As to `O=C(Nc1nc(-c2ccccc2)cs1)c1ccncc1NS(=O)(=O)c1ccc(F)cc1`, in experiment [2], the molecule was classed as inactive. The Potency entry in [3] is “inactive”. In experiment [4], the Potency was 3.06 µM (active).

Consider `N#Cc1ccccc1S(=O)(=O)Nc1cnccc1C(=O)Nc1nc(-c2ccccc2)cs1`, for which, in [2], the result was inactive. Also, in experiment [3], the Potency entry was “inactive”. For the same molecule, in experiment [4], the Potency is 7.69 µM (active).

For `Cc1cc(S(=O)(=O)Nc2cnccc2C(=O)Nc2nc(-c3ccccc3)cs2)c(C)o1`, the outcome in experiment [2] was inactive. The Potency in experiment [3] is 23.5 µM (active); in experiment [4], 3.43 µM (active).

As to `CCc1ccc(S(=O)(=O)Nc2cnccc2C(=O)Nc2nc(-c3ccccc3)cs2)cc1`, the outcome in experiment [2] was inactive. The Potency in experiment [3] is 20.9 µM (active); in [4], 1.72 µM (active).

`O=C(Nc1nc(-c2ccccc2)cs1)c1ccncc1NS(=O)(=O)c1ccc(F)cc1Cl`: the outcome in experiment [2] was inactive. In experiment [3], the Potency result is “inactive”. Moreover, in experiment [4], the Potency is 1.93 µM (active).

As for `Nc1ccc(S(=O)(=O)Nc2cnccc2C(=O)Nc2nc(-c3ccccc3)cs2)cc1`, the molecule was classed as inactive in experiment [2]. Moreover, the Potency entry in experiment [3] is “inactive”. In addition, the Potency in [4] was 17.2 µM (active).

For `Cc1ccc(S(=O)(=O)Nc2cnccc2C(=O)Nc2nc(-c3ccc4c(c3)CCCC4)cs2)cc1`, in [2], the molecule was called inactive. Besides, the results for the Potency in [3] and in experiment [4] were 20.9 µM (active) and 2.17 µM (active), respectively.

As to `COc1ccccc1S(=O)(=O)Nc1cnccc1C(=O)Nc1nc(-c2ccccc2)cs1`, the result in experiment [2] was inactive. The Potency entry in [3] is “inactive”. Also, the Potency in experiment [4] is 13.7 µM (active).

Turning to `COCOC1CCC(C(=O)Nc2ccc([S+](=O)([O-])Nc3nccs3)cc2)CC1` (configuration not stated), in experiment [2], the result was inactive. The Potency entry in [3] and in experiment [4] was “inactive” each time.

For the molecule `COc1ccc(C(=O)Nc2nc(-c3ccccc3)cs2)c(NS(=O)(=O)c2ccc(C)cc2)c1`, the result in experiment [2] was inactive. Moreover, the Potency was 13.2 µM (active) in experiment [3] and 1.37 µM (active) in experiment [4].

On to `Cc1ccc(-c2cc(C(=O)Nc3ccc(S(=O)(=O)O)cc3)c3ccccc3n2)cc1C`, for which, in experiment [2], the outcome was inactive. In experiment [3], the Potency entry is “inactive”. Moreover, the Potency in [4] is 13.7 µM (active).

Turning to `O=C(Nc1nc(-c2ccccc2)cs1)c1ccncc1NS(=O)(=O)c1ccccc1`, the outcome in experiment [2] was inactive.

Turning to `O=C(Nc1nc(-c2ccccc2)cs1)c1ccncc1NS(=O)(=O)c1ccc(F)c(F)c1`, the molecule was called inactive in [2]. Further, in experiment [3], the Potency entry was “inactive”. Besides, in experiment [4], the Potency is 2.17 µM (active).

On to `O=S(=O)(Nc1nccs1)c1ccc(Nc2nc(-c3ccc(F)cc3)cs2)cc1`, for which the molecule was classed as inactive in experiment [2]. Also, in experiment [3], the Potency result is “inactive”. In addition, in [4], the Potency is 3.06 µM (active) and 9.68 µM (active).

On to `Cc1ccccc1S(=O)(=O)Nc1cnccc1C(=O)Nc1nc(-c2ccccc2)cs1`, for which the outcome in [2] was inactive. The Potency is 18.7 µM (active) in experiment [3] and 2.43 µM (active) in [4].

In the case of `Cc1ccc(-c2cc(C(=O)Nc3ccc(C(F)(F)F)cc3)c3ccccc3n2)cc1C`, in experiment [2], the molecule was called inactive. Further, the Potency result in experiment [3] is “inactive”.

As to `N#Cc1cnc(N[S+](=O)([O-])c2ccc(Nc3nc(-c4ccccc4)cs3)cc2)s1`, the molecule was classed as inactive in [2]. Further, the Potency entry in experiment [3] and in experiment [4] was “inactive” each time.

`Cc1ccc(-c2csc(NC(=O)c3ccncc3NS(=O)(=O)c3ccc(C)cc3)n2)cc1`: the call in experiment [2] was inactive. In addition, the Potency in experiment [3] is 14.8 µM (active); in experiment [4], 1.22 µM (active).

As to `O=C(Nc1nc(-c2ccccc2)cs1)c1ccncc1NS(=O)(=O)c1ccc(Cl)cc1`, in experiment [2], the result was inactive. Besides, the Potency entry in experiment [3] was “inactive”. In [4], the Potency was 1.53 µM (active).

On to `C=C1C(=C/C=C2\CCC[C@]3(C)[C@@H]([C@H](C)/C=C/[C@H](C)C(C)C)CC[C@@H]23)C[C@@H](O)C[C@@H]1O`, for which the viability (% of control) in experiment [10] is -0.788%. In addition, the viability, percent of control in [11] was -0.446%.
